Assay outcomes from PubChem BioAssay.
Sampled rows, rich in hits. Any-hit rate of the full collection: about 6.6%.
CSC inhib: blocks cancer stem cells; cancer stem cell-like cells viability, luminescence; inhibition, % at 7.5 µM; hit rate 1.1% among 300,000; AID 2717; in the data active means inhibition above about 75%; tested in HMLE shEcad cells
Gli-Sufu antag: blocks Gli-Sufu signaling in a luciferase reporter; inhibition, % at 5 µM; hit rate 0.74% among 340,000; Sufu-KO-LIGHT fibroblasts, Gli luciferase reporter luminescence; AID 588413;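 active means inhibition above about 55%, limit read from the data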;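 further: 0% = DMSO-treated cells and 100% = wells with medium but no cells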
GRIN3A LBD mod: modulators (binders) of human NR3A ligand-binding domain; NR3A LBD differential scanning fluorimetry, Tm shift; 0% = protein alone, 100% = glycine-bound protein; Tm shift relative to glycine control, % at 25 µM; hit rate 2.5% among 340,000; AID 1259313;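 active means melting temperature shift of at least 10% of the positive control shift, at one fixed dose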
Mdm2 MdmX PPI: disrupts the human Mdm2-MdmX interaction. SaOS-2 split-luciferase Mdm2/MdmX complementation, luminescence. hit rate 3% among 330,000. O15151+Q00987. inhibition, % at 8 µM;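 active means inhibition of at least 50% at 8 µM in the primary screen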
Target sequence (O15151 whole entry, looked up): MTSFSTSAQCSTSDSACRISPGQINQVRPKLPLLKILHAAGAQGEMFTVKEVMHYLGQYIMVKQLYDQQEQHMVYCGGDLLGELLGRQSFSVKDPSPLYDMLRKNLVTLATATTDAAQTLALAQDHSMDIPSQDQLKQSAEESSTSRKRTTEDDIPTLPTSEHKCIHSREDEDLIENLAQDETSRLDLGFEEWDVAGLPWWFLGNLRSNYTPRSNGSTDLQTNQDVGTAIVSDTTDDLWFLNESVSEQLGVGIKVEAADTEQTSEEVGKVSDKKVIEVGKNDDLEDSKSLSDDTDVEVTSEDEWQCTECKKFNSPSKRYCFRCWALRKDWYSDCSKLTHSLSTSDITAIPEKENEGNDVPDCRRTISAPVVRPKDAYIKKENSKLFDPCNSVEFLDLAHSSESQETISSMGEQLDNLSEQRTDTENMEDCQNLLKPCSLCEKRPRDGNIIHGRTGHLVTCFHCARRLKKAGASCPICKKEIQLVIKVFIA
Target sequence (Q00987 whole entry, looked up): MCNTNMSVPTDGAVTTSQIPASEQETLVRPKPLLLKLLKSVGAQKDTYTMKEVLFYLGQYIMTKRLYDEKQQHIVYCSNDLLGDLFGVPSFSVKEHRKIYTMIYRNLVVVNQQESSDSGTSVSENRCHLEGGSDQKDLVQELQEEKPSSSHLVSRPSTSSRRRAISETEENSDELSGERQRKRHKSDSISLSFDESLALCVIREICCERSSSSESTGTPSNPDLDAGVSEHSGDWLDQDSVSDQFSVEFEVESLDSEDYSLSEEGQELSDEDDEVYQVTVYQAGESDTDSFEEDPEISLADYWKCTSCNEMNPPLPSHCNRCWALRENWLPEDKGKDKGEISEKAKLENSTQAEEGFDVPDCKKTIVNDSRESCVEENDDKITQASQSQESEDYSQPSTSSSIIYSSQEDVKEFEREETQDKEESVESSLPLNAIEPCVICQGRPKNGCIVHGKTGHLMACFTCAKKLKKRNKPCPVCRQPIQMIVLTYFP
Beta cell apopt: blocks beta cell apoptosis | INS-1E cytokine-induced death, ATP luminescence, 48 h; percent of positive-control rescue, neutral wells zero | protection from apoptosis, % (test concentration not listed) | hit rate 0.8% among 300,000 | AID 435005;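 active means Every replicate reaches about 75%, or at least half do and their mean reaches it too, limit read from the data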;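 further: 0% = cytokine-treated negative control wells and 100% = positive control rescue; higher means more ATP so stronger rescue from cytokine killing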
MPTP inh: inhibitors of mitochondrial permeability transition pore | inhibition, % at 10 µM | isolated mouse mitochondria, Ca2+ swelling absorbance, 30 min | AID 602449 | hit rate 1.4% among 360,000;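 active means inhibition of 50% or more, scaled per plate between neutral and stimulator controls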;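 further: 0% = DMSO wells given calcium and 100% = 1 mM EGTA wells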
Mdm2-MdmX conf: confirmation of human Mdm2/MdmX interaction inhibitors; inhibition, % at 8 µM; Mdm2-MdmX binding, luminescent assay; shares compounds with Mdm2 MdmX PPI; hit rate 55% among 10,000; in the data active means inhibition above about 40%
FLuc counter: full-length luciferase inhibition in Mdm2/MdmX counter-screen; shares compounds with Mdm2 MdmX PPI; hit rate 77% among 6,200; SaOS-2 full-length luciferase counterscreen, luminescence; inhibition, % at 8 µM;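 active means mean inhibition at 8 µM reaching about 37%, which flags the compound as non-specific, limit read from the data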;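 further: p53-null SaOS-2 cells with luciferase driven by a doxycycline-inducible promoter; compound on cells about two nights before reading with doxycycline added after day one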
The depositor's hits bear a star; . = no result shown.

SMILES | CSC inhib | Gli-Sufu antag | GRIN3A LBD mod | Mdm2 MdmX PPI | Beta cell apopt | MPTP inh | Mdm2-MdmX conf | FLuc counter
COc1cc(/C=C(/C)[N+](=O)[O-])ccc1OCc1ccccc1Cl | 78* | -37 | 3 | 95* | 92* | 13 | 100* | 51*
COC(=O)C1=C(c2ccc(-c3ccccc3)c(F)c2)C[C@@H]2CC[C@H]1N2C(=O)NC1CCCCC1 | 42 | 35 | 1 | 69* | 22 | 0 | 41* | 64*
C/C(=N\NC(=O)c1ccccc1)c1c(O)n(Cc2ccccc2)c(=O)[nH]c1=O | -5 | -5 | -1 | 26 | -2 | -2 | . | .
CC1C(c2ccccc2)OC(=O)N1C (stereo not drawn) | . | -1 | 0 | . | . | 0 | . | .
Cc1[nH]c2ccc(OC(F)(F)F)cc2c1CCNCc1cccc([N+](=O)[O-])c1 | 33 | 5 | -2 | 47 | 7 | 4 | . | .
C[CH2][Hg][S]c1ccccc1C(=O)O | 104* | 76* | -1 | 100* | 114* | 2 | 100* | 52*
O=C1COc2ccc(C(=O)COC(=O)Cc3ccccc3)cc2N1 | 7 | -12 | -1 | 8 | -5 | -2 | . | .
CCCCn1c(=O)c(C(=O)Nc2cnccn2)c(O)c2ccccc21 | -3 | -1 | 4 | 57* | 2 | 0 | 29 | 89*
Cc1ccc(Cn2nnnc2CN2CCC(n3nnc4cc(C(F)(F)F)ccc43)CC2)cc1 | -4 | -1 | -4 | 71* | 19 | 4 | 28 | .
CC[C@@H]1c2ccccc2[C@@H]2CC[C@H]1N2c1ccccc1 | . | . | . | . | . | 2 | . | .
Cc1ccc(C)c(NP(=O)(Oc2ccccc2)Oc2ccccc2)c1 | 46 | 6 | -1 | 58* | 5 | 1 | 72* | 68*
CCOP(=O)(OCC)OCC | -17 | 5 | 0 | 13 | 7 | 0 | . | .
FC(F)(F)c1ccc2c(c1)nnn2C1CCN(Cc2nnnn2Cc2ccccc2)CC1 | 1 | -5 | -11 | 11 | . | 0 | . | .
COc1ccc2c(c1)[nH]c1c(C)nccc12 | 12 | -28 | -1 | 90* | -13 | -5 | 90* | 23
COP(=O)(OC)C1(Nc2ccc(C)cc2)CCCCC1 | 0 | -5 | -2 | -5 | 0 | 3 | . | .
C[C@H]1CCC/C=C/[C@@H]2C[C@H](O)C[C@H]2[C@H](O)/C=C/C(=O)O1 | 100* | 89* | 0 | 97* | 117* | 1 | 98* | 48*
CCn1nc(/C=C/c2ccccc2)nc2c(=O)n(C)c(=O)nc1-2 | . | 91* | -1 | 97* | . | 1 | 85* | 25
C/C=C(\C)C(=O)N[C@@H](c1ccccc1)[C@@H](O)C(=O)O[C@H]1C[C@@]2(O)[C@@H](OC(=O)c3ccccc3)C3[C@](C)(C(=O)[C@H](O)C(=C1C)C2(C)C)[C@@H](O)C[C@H]1OC[C@@]31OC(C)=O (stereo partly drawn) | 63 | -2 | 0 | 53* | . | 0 | 65* | 41*
COC(=O)C(C)Oc1cc(C)cc2oc(=O)c3c(c12)CCC3 (stereo not drawn) | -19 | -3 | -2 | 52* | 0 | -4 | 27 | .
COc1cccc(OC)c1C1=NCC(=O)Nc2c1oc1ccc(Br)cc21 | 58 | 57* | 0 | 70* | 26 | 0 | 68* | 78*
C#CCCC[C@@H]1OC(=O)CNC(=O)C([C@@H](C)CC)NC(=O)[C@@H]2CCCN2C(=O)C([C@@H](C)CC)OC(=O)[C@H](Cc2ccccc2)N(C)C(=O)[C@H](C(C)C)NC(=O)C1(C)C (stereo partly drawn) | . | . | . | . | . | -4 | . | .
O=C1NC(=S)NC(=O)C1=Cc1cccn1-c1ccc(O)cc1 | . | 0 | -3 | . | . | 1 | . | .
O=[N+]([O-])c1cccc(O)c1 | -8 | -2 | 2 | -19 | 5 | -4 | . | .
COc1cccc(O)c1CN1CCCC(C(=O)c2ccccc2SC)C1 (stereo not drawn) | 25 | 27 | -1 | 22 | 1 | 2 | . | .
CC(=O)C1C(N2CC2)CC2C3CC=C4CC(O)CCC4(C)C3CCC21C (stereo not drawn) | . | 10 | -2 | . | . | 0 | . | .
SMILES | CSC inhib | Gli-Sufu antag | GRIN3A LBD mod | Mdm2 MdmX PPI | Beta cell apopt | MPTP inh | Mdm2-MdmX conf | FLuc counter
COc1cc2nc(CN3CC=C(c4ccccc4)CC3)[nH]c(=O)c2cc1OC | 90* | -88 | 1 | 79* | 1 | 2 | 68* | 113*
c1ccc2c(c1)-c1cccc3cccc-2c13 | -13 | 3 | 2 | -4 | 2 | 1 | . | .
CCOC(=O)c1c(C)n(Cc2ccccc2)c2ccc(OCC(O)CNC(C)(C)C)cc12 (stereo not drawn) | -4 | 17 | -6 | 51* | 8 | -1 | 26 | .
O=C1NC(=S)N(c2ccccc2)C(=O)C1C(c1ccncc1)C1C(=O)NC(=S)N(c2ccccc2)C1=O (stereo not drawn) | -11 | 2 | 1 | 14 | -1 | -2 | . | .
Oc1ccc(-[n+]2c(-c3ccccc3)cc(-c3ccccc3)cc2-c2ccccc2)cc1 | -15 | 43 | -6 | 98* | 123* | 3 | 71* | 59*
C/C1=C\[C@@H](C)C/C=C/[C@H]2[C@@H]3O[C@]3(C)[C@@H](C)[C@H]3[C@H](Cc4c[nH]c5ccccc45)NC(=O)[C@]32C(=O)/C=C/C(=O)[C@@H]1O | 62 | 29 | 0 | 83* | . | -4 | 46* | 21
CCCCCn1c(N)c(C(=O)NCCN2CCOCC2)c2nc3ccccc3nc21 | 49 | 14 | -8 | 40 | 5 | 0 | . | .
CCCCCCC(=O)N/N=C/c1c(O)n(C(C)CC)c(=S)[nH]c1=O (stereo not drawn) | 16 | 0 | 1 | 58* | 7 | 19 | 14 | .
COc1ccccc1/C=N/N=C(/N)N[N+](=O)[O-] | -11 | -29 | -1 | 14 | -1 | 1 | . | .
CCOC(=O)c1c(NC(=O)C(c2ccccc2)c2ccccc2)sc2c1C1CCN2CC1 | 82* | 6 | 0 | 44 | 52 | 0 | . | .
CC1C2Cc3ccc(O)cc3[C@]1(C)CCN2CCc1ccccc1 (stereo partly drawn) | . | 7 | 0 | 9 | . | 2 | . | .
CC(=O)OC(C)(C)/C=C/C(=O)C(C)(O)C1[C@H](O)C[C@@]2(C)C3CC=C4C(CC[C@@H](O)C4(C)C)[C@]3(CO)C(=O)C[C@]12C (stereo partly drawn) | 41 | 80* | -1 | 98* | . | -1 | 98* | 0
CCCCCn1c(=O)c(C(=O)Nc2ccccc2Cl)c(O)c2ccccc21 | 18 | -11 | -1 | 6 | 64 | 4 | . | .
